# Tests used:
# Assay in all cases: HT-SELEX; 20 mM HEPES pH 7, 140 mM KCl, 5 mM NaCl, 1 mM K2HPO4, 2 mM MgSO4, 100 uM EGTA, ZnSO4, 0.1% Tween20; room temperature, 1 h; high values mean tight binding
# Conditions in all cases: protein: ivt; tags: eGFP (N-terminal); dsDNA, one strand shown
# [1] = target: ZNF721 full-length (Homo sapiens, UniProt Q8TF20-2 1-923)
# Outline: (§1)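 Tagged transcription factor, expressed in HEK293 lysate or cell-free extract as a full-length protein or DNA-binding-domain fragment, was held on beads. It bound a randomized 40-base DNA library during 1 h at room temperature in low-stringency HEPES/KCl buffer with Tween20. Eluted DNA went through successive PCR cycles and Illumina sequencing of ~3 million 60 bp reads per sample. A higher relative k-mer count in the selected reads denotes tighter binding.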
# [2] = target: ZNF721 DBD1 (Homo sapiens, UniProt Q8TF20-2 29-461)
# Chain of ZNF721 DBD1 (Q8TF20 17-449): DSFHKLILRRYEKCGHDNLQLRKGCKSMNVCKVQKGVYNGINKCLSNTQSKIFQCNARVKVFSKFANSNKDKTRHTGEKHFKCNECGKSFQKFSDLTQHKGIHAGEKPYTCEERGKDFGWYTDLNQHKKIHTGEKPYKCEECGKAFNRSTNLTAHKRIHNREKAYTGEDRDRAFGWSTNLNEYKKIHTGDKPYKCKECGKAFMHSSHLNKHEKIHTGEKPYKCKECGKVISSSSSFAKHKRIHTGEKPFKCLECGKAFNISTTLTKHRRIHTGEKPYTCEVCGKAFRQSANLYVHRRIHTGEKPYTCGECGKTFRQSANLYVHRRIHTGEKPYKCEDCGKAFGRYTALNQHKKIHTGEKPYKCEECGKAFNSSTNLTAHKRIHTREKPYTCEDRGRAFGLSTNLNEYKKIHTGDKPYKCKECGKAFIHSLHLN
# Outline: as §1
# [3] = target: ZNF721 DBD2 (Homo sapiens, UniProt Q8TF20-2 395-923)
# Chain of ZNF721 DBD2 (Q8TF20 383-911): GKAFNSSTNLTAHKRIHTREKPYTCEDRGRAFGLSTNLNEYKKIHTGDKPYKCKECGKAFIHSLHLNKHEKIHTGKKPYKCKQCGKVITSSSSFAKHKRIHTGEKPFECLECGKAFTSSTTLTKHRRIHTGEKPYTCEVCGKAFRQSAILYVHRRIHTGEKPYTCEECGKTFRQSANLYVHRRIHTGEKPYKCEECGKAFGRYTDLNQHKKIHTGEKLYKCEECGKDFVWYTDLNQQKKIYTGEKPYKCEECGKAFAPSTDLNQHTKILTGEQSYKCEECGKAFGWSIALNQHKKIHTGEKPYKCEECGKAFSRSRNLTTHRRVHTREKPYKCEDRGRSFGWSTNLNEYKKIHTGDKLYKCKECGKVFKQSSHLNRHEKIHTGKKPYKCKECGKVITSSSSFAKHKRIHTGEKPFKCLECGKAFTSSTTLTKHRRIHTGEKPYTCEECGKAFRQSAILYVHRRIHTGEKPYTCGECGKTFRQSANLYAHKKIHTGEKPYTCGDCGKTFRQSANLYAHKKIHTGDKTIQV
# Outline: as §1
# Chain of ZNF721 full-length (Q8TF20 other isoform, or with tags, fused parts or gaps): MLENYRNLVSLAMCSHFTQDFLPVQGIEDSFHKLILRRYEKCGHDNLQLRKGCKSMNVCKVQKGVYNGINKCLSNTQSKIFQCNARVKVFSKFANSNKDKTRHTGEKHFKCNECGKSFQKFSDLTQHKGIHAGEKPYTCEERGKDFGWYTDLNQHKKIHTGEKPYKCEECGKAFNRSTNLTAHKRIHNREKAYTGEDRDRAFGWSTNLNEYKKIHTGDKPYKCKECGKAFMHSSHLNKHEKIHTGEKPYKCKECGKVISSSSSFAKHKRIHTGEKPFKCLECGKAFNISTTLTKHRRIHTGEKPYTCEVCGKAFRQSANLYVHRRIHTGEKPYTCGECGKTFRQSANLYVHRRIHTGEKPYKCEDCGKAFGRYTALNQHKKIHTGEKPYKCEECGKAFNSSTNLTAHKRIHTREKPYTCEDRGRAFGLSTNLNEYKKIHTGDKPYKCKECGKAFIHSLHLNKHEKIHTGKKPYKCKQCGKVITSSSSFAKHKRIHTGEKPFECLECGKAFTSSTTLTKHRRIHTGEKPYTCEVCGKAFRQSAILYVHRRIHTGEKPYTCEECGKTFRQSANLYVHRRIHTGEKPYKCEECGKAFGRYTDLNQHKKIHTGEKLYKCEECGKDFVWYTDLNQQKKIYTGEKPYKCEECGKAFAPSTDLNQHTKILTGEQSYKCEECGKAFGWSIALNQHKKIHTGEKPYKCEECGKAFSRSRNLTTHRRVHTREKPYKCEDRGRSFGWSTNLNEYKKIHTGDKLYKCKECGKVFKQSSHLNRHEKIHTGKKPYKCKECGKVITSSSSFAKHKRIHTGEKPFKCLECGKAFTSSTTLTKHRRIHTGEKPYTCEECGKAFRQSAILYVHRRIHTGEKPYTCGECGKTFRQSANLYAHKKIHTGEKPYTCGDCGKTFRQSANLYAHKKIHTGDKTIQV
Sequence,binding signal [1],binding signal [2],binding signal [3]
CCCCGGCCCC,0.12 relative 10-mer count,0.00358 relative 10-mer count,–
AACCCACCCC,0.143 relative 10-mer count,0.00596 relative 10-mer count,–
ACTTCATACC,0.377 relative 10-mer count,0.502 relative 10-mer count,–
CCCCCCCCCC,0.116 relative 10-mer count,0.00358 relative 10-mer count,–
AGCTTCATAC,0.196 relative 10-mer count,0.296 relative 10-mer count,–
CCCTCCCGCC,0.161 relative 10-mer count,0.00716 relative 10-mer count,0.00503 relative 10-mer count
CCCAGCCCCC,0.163 relative 10-mer count,0.00518 relative 10-mer count,–
ACTTCATACT,0.154 relative 10-mer count,0.27 relative 10-mer count,–
ACTTCATACA,0.358 relative 10-mer count,0.393 relative 10-mer count,–
CGCCGCCCCC,0.138 relative 10-mer count,0.00518 relative 10-mer count,–
AGTATGAAGC,0.167 relative 10-mer count,0.232 relative 10-mer count,–
CGGTATGAAG,0.108 relative 10-mer count,0.15 relative 10-mer count,–
ATACACTTCA,0.245 relative 10-mer count,0.223 relative 10-mer count,–
GAAGCTATAC,0.107 relative 10-mer count,0.143 relative 10-mer count,–
CCCCTGCCCC,0.217 relative 10-mer count,0.00734 relative 10-mer count,–
GAAGTGTATC,0.279 relative 10-mer count,0.247 relative 10-mer count,–
AAAGCTATAC,0.183 relative 10-mer count,0.0924 relative 10-mer count,–

Sequence,binding signal [1],binding signal [2],binding signal [3]
CCCGCCCGCC,0.128 relative 10-mer count,0.0044 relative 10-mer count,–
CCCCCGGCCC,0.102 relative 10-mer count,0.00394 relative 10-mer count,–
ATGAAGTGTA,0.376 relative 10-mer count,0.432 relative 10-mer count,–
AAAAAAAGCG,0.217 relative 10-mer count,0.0356 relative 10-mer count,0.0422 relative 10-mer count
ATGTATGAAG,0.263 relative 10-mer count,0.279 relative 10-mer count,–
ACCCACCCAC,0.196 relative 10-mer count,0.00922 relative 10-mer count,0.00887 relative 10-mer count
ACCCGCCCCC,0.153 relative 10-mer count,0.005 relative 10-mer count,–
CCAGCCCCCC,0.131 relative 10-mer count,0.00316 relative 10-mer count,–
CTTCATACCA,0.116 relative 10-mer count,0.165 relative 10-mer count,–
CCCCACCCAC,0.337 relative 10-mer count,0.0124 relative 10-mer count,0.00587 relative 10-mer count
CCCGCACCCC,0.193 relative 10-mer count,0.00784 relative 10-mer count,–
CCCGCTCCCC,0.13 relative 10-mer count,0.00527 relative 10-mer count,–
CGCCCCCCCC,0.171 relative 10-mer count,0.00527 relative 10-mer count,–
AGGTATGAAG,0.192 relative 10-mer count,0.217 relative 10-mer count,–
AAAAGCTATA,0.177 relative 10-mer count,0.0882 relative 10-mer count,–
CCCCGACCCC,0.24 relative 10-mer count,0.00789 relative 10-mer count,–
AAGAAGCTAT,0.144 relative 10-mer count,0.16 relative 10-mer count,–

# — paper PMC13541613, “GHT-SELEX demonstrates unexpectedly high intrinsic sequence specificity and complex DNA binding of many human transcription factors”
